Source: PubChem BioAssay (NCI)
About 79,000 compounds went through this panel and 15% of them were active in at least one assay; those are over-represented in the sample as a whole. Activity calls are given as the source filed them. No stated cut-off is given here; in the data, active means growth inhibition above about 70%; inactive means the rest.

Columns and labels:
[1] = NCI Yeast Anticancer Drug Screen. Data for the wt1 strain (AID 149);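 further: 0% = growth of vehicle-treated wt1 cultures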; conditions: S. cerevisiae wt1 strain (SPY 50644) growth inhibition, hits give high values
How it was run: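 Yeast wt1 strain exposed to compounds; growth inhibition measured relative to vehicle-treated controls.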

[2] = NCI Yeast Anticancer Drug Screen. Data for the rad50EPP+ strain (AID 151);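 further: 0% = growth of vehicle-treated control cultures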; conditions: S. cerevisiae rad50 mutant strain, hits give high values
How it was run: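 Yeast strain carrying rad50 alteration (rad50EPP+) exposed to compounds; growth inhibition measured relative to vehicle-treated controls.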

[3] = NCI Yeast Anticancer Drug Screen. Data for the mgt1 strain (AID 153); conditions: S. cerevisiae mgt1 mutant growth inhibition, hits give high values
How it was run: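 Yeast mgt1 strain (DNA repair/cell-cycle alteration panel) exposed to compounds; growth inhibition measured relative to vehicle-treated controls.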

[4] = NCI Yeast Anticancer Drug Screen. Data for the rad50 strain (AID 155);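 further: 0% = growth of vehicle-only cultures of the same strain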; conditions: S. cerevisiae rad50 strain growth inhibition, hits give high values
How it was run: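 Yeast carrying a defined DNA repair defect were exposed to test compounds, and growth was compared with vehicle-treated controls to give percent inhibition.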

[5] = NCI Yeast Anticancer Drug Screen. Data for the mec2-1 strain (AID 157); conditions: S. cerevisiae mec2-1 strain, hits give high values
How it was run: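 mec2-1 yeast strain, carrying an alteration in DNA damage repair or cell cycle control, was exposed to compounds; growth inhibition was measured relative to vehicle-treated controls.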

[6] = NCI Yeast Anticancer Drug Screen. Data for the rad14 strain (AID 159);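 further: 0% = growth of vehicle-treated control cultures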; conditions: S. cerevisiae rad14 strain growth inhibition, hits give high values
How it was run: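 Yeast cells carrying a defined DNA-repair defect were exposed to compounds, and growth inhibition was calculated relative to vehicle-treated control cultures.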

[7] = NCI Yeast Anticancer Drug Screen. Data for the sgs1 mgt1 strain (AID 161);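 further: 0% = growth of cultures given vehicle only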; conditions: S. cerevisiae sgs1 mgt1 strain, hits give high values
How it was run: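 Compounds are added to genetically altered yeast, and growth is compared with cultures given vehicle alone to give percent inhibition.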

[8] = NCI Yeast Anticancer Drug Screen. Data for the CLN2oe strain (AID 163);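 further: 0% = growth of vehicle-only control cultures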; conditions: S. cerevisiae CLN2oe strain, hits give high values
How it was run: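 Yeast cells carrying a defined cell-cycle control alteration were exposed to test compounds. Growth inhibition was scored against vehicle-treated control cultures.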

[9] = NCI Yeast Anticancer Drug Screen. Data for the cln2 rad14 strain (AID 165);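 further: 0% = growth equal to vehicle treated cultures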; conditions: S. cerevisiae cln2 rad14 strain, hits give high values
How it was run: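 Yeast carrying cln2 and rad14 alterations (cell cycle control and DNA damage repair) were exposed to compounds. Growth inhibition was measured against vehicle-treated controls.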

[10] = NCI Yeast Anticancer Drug Screen. Data for the bub3 strain (AID 167); conditions: S. cerevisiae bub3 mutant strain, hits give high values
How it was run: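 Compounds were applied to a genetically altered yeast strain carrying a cell-cycle control defect. Growth inhibition was scored against vehicle-treated controls.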

[11] = NCI Yeast Anticancer Drug Screen. Data for the wt2 strain (AID 169);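 further: 0% = growth of vehicle-treated yeast cultures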; conditions: S. cerevisiae wt2 strain growth inhibition, hits give high values
How it was run: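 Yeast cells were exposed to test compounds, and growth inhibition was measured relative to vehicle-treated controls.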

[12] = NCI Yeast Anticancer Drug Screen. Data for the mlh1 strain (AID 171);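 further: 0% = growth of vehicle-treated control cultures of the same strain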; conditions: S. cerevisiae mlh1 strain growth inhibition, hits give high values
How it was run: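 Yeast carrying a defined genetic alteration in DNA damage repair or cell cycle control were exposed to test compounds. Growth inhibition was measured relative to vehicle-treated controls.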

[13] = NCI Yeast Anticancer Drug Screen. Data for the sgs1 strain (AID 173);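 further: 0% = growth of vehicle-only control cultures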; conditions: S. cerevisiae sgs1 mutant, hits give high values
How it was run: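 Yeast mutant strains carrying defined defects in DNA damage repair or cell cycle control were exposed to test compounds. Growth inhibition was scored against vehicle-treated controls.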

[14] = NCI Yeast Anticancer Drug Screen. Data for the mlh1 rad18 strain (AID 175); conditions: S. cerevisiae mlh1 rad18 strain growth inhibition, hits give high values
How it was run: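 Growth inhibition of the yeast strain was measured after compound exposure and expressed relative to vehicle-treated controls. The strain carries defined defects in DNA damage repair.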

[15] = NCI Yeast Anticancer Drug Screen. Data for the rad18 strain (AID 177); conditions: S. cerevisiae rad18 mutant growth inhibition, hits give high values
How it was run: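 Yeast carrying a defined DNA damage repair alteration were exposed to compounds. Growth inhibition was expressed relative to vehicle-treated controls.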

[16] = at 5.0 µM (retest, dose inferred, filed as 0.5)
[17] = at 50.0 µM (retest, dose inferred, filed as 5.0)

Measured: growth inhibition

CC(C)OC(CCC#N)c1ccc(Cl)cc1 (stereo not drawn)
active: [4]; [17] 99% | [5]; [17] 99% | [14]; [17] 100%
inactive: [1]; at 1.2 µM -35% | [1]; at 3.7 µM -28% | [1]; at 11.0 µM -24% | [1]; at 33.0 µM -13% | [1]; at 100.0 µM 4% | [2]; at 1.2 µM -6% | [2]; at 3.7 µM 1% | [2]; at 11.0 µM 2% | [2]; at 33.0 µM 5% | [2]; at 100.0 µM 20% | [3]; at 1.2 µM -46% | [3]; at 3.7 µM -44% | [3]; at 11.0 µM -41% | [3]; at 33.0 µM -17% | [3]; at 100.0 µM 7% | [4]; at 1.2 µM -22% | [4]; at 3.7 µM -25% | [4]; [16] 62% | [4]; at 11.0 µM -26% | [4]; at 33.0 µM -6% | [4]; at 50.0 µM 3.4% | [4]; at 100.0 µM 24% | [5]; at 1.2 µM -29% | [5]; at 3.7 µM -28% | [5]; [16] 55% | [5]; at 11.0 µM -18% | [5]; at 33.0 µM -2% | [5]; at 50.0 µM 7.95% | [5]; at 100.0 µM 7% | [6]; at 1.2 µM -22% | [6]; at 3.7 µM -26% | [6]; at 11.0 µM -12% | [6]; at 33.0 µM -6% | [6]; at 100.0 µM 1% | [7]; [16] 2% | [7]; [17] -4% | [7]; at 50.0 µM 56% | [8]; at 1.2 µM 11% | [8]; at 3.7 µM -6% | [8]; at 11.0 µM 14% | [8]; at 33.0 µM 15% | [8]; at 100.0 µM 11% | [9]; [16] 48% | [9]; [17] 46% | [9]; at 50.0 µM 6.8% | [10]; at 1.2 µM -18% | [10]; at 3.7 µM -12% | [10]; [16] 44% | [10]; at 11.0 µM -19% | [10]; at 33.0 µM 5% | [10]; [17] 45% | [10]; at 50.0 µM -1.8% | [10]; at 100.0 µM 4% | [11]; at 1.2 µM -19% | [11]; at 3.7 µM -21% | [11]; at 11.0 µM -17% | [11]; at 33.0 µM -12% | [11]; at 100.0 µM 12% | [12]; at 1.2 µM -23% | [12]; at 3.7 µM -15% | [12]; at 11.0 µM -16% | [12]; at 33.0 µM 6% | [12]; at 100.0 µM 11% | [13]; at 1.2 µM -20% | [13]; at 3.7 µM -11% | [13]; at 11.0 µM -8% | [13]; at 33.0 µM 17% | [13]; at 100.0 µM 40% | [14]; [16] 42% | [14]; at 50.0 µM 19.9% | [15]; at 1.2 µM -29% | [15]; at 3.7 µM -32% | [15]; at 11.0 µM -24% | [15]; at 33.0 µM -16% | [15]; at 100.0 µM 0%
